Measured values: article PMC8384837, “Expanding the binding specificity for RNA recognition by a PUF domain”

The sequences below were run against PUM1 PUF domain R5-RAR (Homo sapiens, UniProt Q14671 828-1176, C1007R;R1008A;Q1011R) (assay: yeast three-hybrid, YBZ-1, SC-Leu-His + 0.5 mM 3-AT, 4 days). Conditions: tags: N-Gal4 AD-HA kept; label: inside an RPR1-promoter hybrid RNA with tandem MS2 sites; ssRNA.
Summary of the method: (§1)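 The interaction score is the log change in how often each variant appears, from input to selection. Frequencies came from PCR-amplified, Illumina-sequenced repeat regions of Pumilio-1 PUF domain libraries grown in strain YBZ-1 (LexA–MS2 coat fusion, HIS3 reporter) alongside matching RNA elements. Input plates were SC-Leu and selection plates were SC-Leu-His + 0.5 mM 3-AT, each for four days, and the log2 calculation used a pseudocount of 1 where a variant was absent.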

Row | Sequence | binding signal
1 | GGCUAGAACUAGUGGAUCCCCCGGCGCCCGGCGGCUCGAGCCCGGGUAAGUGUAAAUAGUCUGCAUGCCGCCGGGCGCCAUGCCUGCAGGUCGACUCUAGAAAACAUG | 0.57 log2 enrichment (interaction score)
2 | GGCUAGAACUAGUGGAUCCCCCGGCGCCCGGCGGCUCGAGCCCGGGUAAGUGUCAAUAGUCUGCAUGCCGCCGGGCGCCAUGCCUGCAGGUCGACUCUAGAAAACAUG | 3.66 log2 enrichment (interaction score)
3 | GGCUAGAACUAGUGGAUCCCCCGGCGCCCGGCGGCUCGAGCCCGGGUAAGUGUUAAUAGUCUGCAUGCCGCCGGGCGCCAUGCCUGCAGGUCGACUCUAGAAAACAUG | 2.31 log2 enrichment (interaction score)

The sequences below were run against PUM1 PUF domain R1-RVM (Homo sapiens, UniProt Q14671 828-1176, S863R;R864V;Q867M) in the same assay as above. Conditions: tags: N-Gal4 AD-HA kept; label: inside an RPR1-promoter hybrid RNA with tandem MS2 sites; ssRNA.
Summary of the method: as §1

Row | Sequence | binding signal
4 | GGCUAGAACUAGUGGAUCCCCCGGCGCCCGGCGGCUCGAGCCCGGGUAAGUGUAAAUGGUCUGCAUGCCGCCGGGCGCCAUGCCUGCAGGUCGACUCUAGAAAACAUG | 1.04 log2 enrichment (interaction score)
5 | GGCUAGAACUAGUGGAUCCCCCGGCGCCCGGCGGCUCGAGCCCGGGUAAGUGUAAAUUGUCUGCAUGCCGCCGGGCGCCAUGCCUGCAGGUCGACUCUAGAAAACAUG | 2.87 log2 enrichment (interaction score)
6 | GGCUAGAACUAGUGGAUCCCCCGGCGCCCGGCGGCUCGAGCCCGGGUAAGUGUAAAUCGUCUGCAUGCCGCCGGGCGCCAUGCCUGCAGGUCGACUCUAGAAAACAUG | 3.24 log2 enrichment (interaction score)

What follows are sequences tested against PUM1 PUF domain R5-FRL (Homo sapiens, UniProt Q14671 828-1176, C1007F;Q1011L) in the same assay as above. Conditions: tags: N-Gal4 AD-HA kept; label: inside an RPR1-promoter hybrid RNA with tandem MS2 sites; ssRNA.
Summary of the method: as §1

Row | Sequence | binding signal
7 | GGCUAGAACUAGUGGAUCCCCCGGCGCCCGGCGGCUCGAGCCCGGGUAAGUGUAAAUAGUCUGCAUGCCGCCGGGCGCCAUGCCUGCAGGUCGACUCUAGAAAACAUG | 1.49 log2 enrichment (interaction score)
8 | GGCUAGAACUAGUGGAUCCCCCGGCGCCCGGCGGCUCGAGCCCGGGUAAGUGUCAAUAGUCUGCAUGCCGCCGGGCGCCAUGCCUGCAGGUCGACUCUAGAAAACAUG | 2.63 log2 enrichment (interaction score)
9 | GGCUAGAACUAGUGGAUCCCCCGGCGCCCGGCGGCUCGAGCCCGGGUAAGUGUGAAUAGUCUGCAUGCCGCCGGGCGCCAUGCCUGCAGGUCGACUCUAGAAAACAUG | 0.24 log2 enrichment (interaction score)
10 | GGCUAGAACUAGUGGAUCCCCCGGCGCCCGGCGGCUCGAGCCCGGGUAAGUGUUAAUAGUCUGCAUGCCGCCGGGCGCCAUGCCUGCAGGUCGACUCUAGAAAACAUG | 1.67 log2 enrichment (interaction score)
